From PubChem BioAssay (EPA / NIEHS)
Where “and” joins values, the source holds several entries; their conditions need not be identical. Identical values can stand only once. Calls of active or inactive are those of the source. The calls were made as follows: active = hit-call score of the fitted dose curve at least 0.9, where 1 is the maximum; inactive = score below 0.9.

How the values were obtained:
[1] = biological target: Bile acid receptor (Homo sapiens) (UniProt Q96RI1); experiment: ATG_IR1_CIS: Attagene CIS-FACTORIAL HepG2 Assay for human Nuclear Receptor Subfamily 1 Group H Member 4 (NR1H4), IR1 submotif (AID 2282946); conditions: IR1 reporter transcription, actives raise or lower the signal
Summary of the method: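 Fluorescence of capillary-separated, HpaI-digested RT-PCR reporter products gave IR1-element mRNA induction in HepG2 cells 24 h after dosing. Endogenous transcription factors drove the cis-regulated reporters; activity was fitted bidirectionally against DMSO.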

[2] = ATG_GRE_CIS: Attagene CIS-FACTORIAL HepG2 Assay for human Glucocorticoid Response Elements (GRE) (AID 2282947); conditions: HepG2 GRE cis-reporter, Attagene multiplex mRNA; actives raise or lower the signal
Summary of the method: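 Read-out: fluorescent reporter-transcript fragments separated by capillary electrophoresis after RT-PCR. Transiently transfected HepG2 cells carrying cis-element-driven reporter units were dosed for 24 h; gain or loss of signal fitted against DMSO control.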

[3] = ATG_ISRE_CIS: Attagene CIS-FACTORIAL HepG2 Assay for human Interferon Regulatory Factor 1 (IRF1) binding to an Interferon-Stimulated Response Element (ISRE) (AID 2282948); conditions: HepG2 ISRE cis-reporter (Attagene), mRNA transcription readout; actives raise or lower the signal
Summary of the method: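 Read-out: fluorescent RT-PCR products resolved by capillary electrophoresis, reporting endogenous transcription factor activity via ISRE-driven reporter mRNA in transfected HepG2 cells dosed for 24 h; gain or loss fitted relative to DMSO.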

[4] = ATG_M_32_CIS: Attagene CIS-FACTORIAL HepG2 Assay for M32 Transcription Factor (Internal Marker) (AID 2282949); conditions: HepG2 Attagene cis-factorial M32 reporter, mRNA; actives raise or lower the signal;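 also: background control marker of the multiplexed CIS panel rather than a real target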
Summary of the method: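 Using DMSO as baseline, bidirectional curve fits were applied to reporter mRNA signals. These came from transiently transfected HepG2 cells exposed for 24 h, with RNA analysed by RT-PCR, FAM primer extension, HpaI digestion and CE.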

[5] = ATG_M_06_CIS: Attagene CIS-FACTORIAL HepG2 Assay for M06 Transcription Factor (Internal Marker) (AID 2282950); conditions: HepG2 Attagene CIS-FACTORIAL M06 internal marker reporter; actives raise or lower the signal
Summary of the method: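 Serves as a background control readout. Transfected HepG2 exposed to compounds for 24 h, then reporter transcripts quantified by fluorescent RT-PCR and capillary electrophoresis. Both directions fitted against DMSO baseline.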

[6] = biological target: Hypoxia-inducible factor 1-alpha (Homo sapiens) (UniProt Q16665); experiment: ATG_HIF1a_CIS: Attagene CIS-FACTORIAL HepG2 Assay for human Hypoxia Inducible Factor 1 (HIF1A) (AID 2282951); conditions: HepG2 Attagene cis-factorial HIF1a reporter transcription; actives raise or lower the signal
Summary of the method: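 Activity is fitted in both directions relative to DMSO. Reporter transcripts are read by RT-PCR, fluorescent primer extension and capillary electrophoresis after 24 h chemical treatment. The cells are HepG2 carrying transiently transfected cis-element-driven reporter units responding to endogenous factors.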

[7] = biological target: Hepatocyte nuclear factor 6 (Homo sapiens) (UniProt Q9UBC0); experiment: ATG_HNF6_CIS: Attagene CIS-FACTORIAL HepG2 Assay for human Hepatocyte Nuclear Factor 6 (HNF6) (AID 2282952); conditions: HepG2 Attagene cis-factorial HNF6 reporter transcription; actives raise or lower the signal
Summary of the method: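 Twenty-four-hour chemical treatment of reporter-transfected HepG2 cells precedes RNA isolation, DNase-treated reverse transcription and PCR of reporter sequences. Labelled fragments are sized by capillary electrophoresis and fitted bidirectionally versus DMSO.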

[8] = biological target: Heat shock factor protein 1 (Homo sapiens) (UniProt Q00613); experiment: ATG_HSE_CIS: Attagene CIS-FACTORIAL HepG2 Assay for human Heat Shock Transcription Factor 1 (HSE) (AID 2282953); conditions: HepG2 HSE cis-reporter, Attagene RNA transcription; actives raise or lower the signal
Summary of the method: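 Endogenous transcription factor activity in transiently transfected HepG2, read as reporter mRNA by RT-PCR with fluorescent capillary electrophoresis after 24 h. Gain or loss of signal fitted versus DMSO baseline.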

[9] = ATG_MRE_CIS: Attagene CIS-FACTORIAL HepG2 Assay for human Metal Responsive Element (MRE) (AID 2282954); conditions: HepG2 MRE cis-reporter transcription, Attagene multiplex; actives raise or lower the signal
Summary of the method: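 RT-PCR/capillary electrophoresis readout of reporter mRNA, 24 h post-dosing, in HepG2 cells transfected with multiplexed cis-regulated reporter constructs. Gain or loss of signal fitted bidirectionally against DMSO baseline.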

[10] = biological target: Paired box protein Pax-6 (Homo sapiens) (UniProt P26367); experiment: ATG_Pax6_CIS: Attagene CIS-FACTORIAL HepG2 Assay for human Paired Box 6 (PAX6) (AID 2282956); conditions: HepG2 CIS-FACTORIAL PAX6 reporter transcription, RNA readout; actives raise or lower the signal
Summary of the method: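 Readout: reporter transcript fluorescence after RT-PCR and capillary electrophoresis. Cells: HepG2, transiently transfected with cis-regulated MRTUs. Exposure 24 h. Gain or loss of signal fitted bidirectionally relative to DMSO.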

[11] = ATG_PXRE_CIS: Attagene CIS-FACTORIAL HepG2 Assay for human Pregnane X Receptor Element (PXRE) (AID 2282957); conditions: HepG2 Attagene CIS-FACTORIAL PXRE reporter, mRNA; actives raise or lower the signal
Summary of the method: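 Bidirectional activity, baselined to DMSO, derived from reporter mRNA fluorescence (RT-PCR plus capillary electrophoresis) in HepG2 cells bearing cis-promoter reporter units, 24 h exposure.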

[12] = ATG_RORE_CIS: Attagene CIS-FACTORIAL HepG2 Assay for human RAR-related Orphan Receptor Element (RORE) (AID 2282959); conditions: HepG2 Attagene cis-factorial RORE reporter, mRNA; actives raise or lower the signal
Summary of the method: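 RORE reporter transcripts reflecting endogenous factor activity were read after 24 h compound exposure of transfected HepG2 cells, using reverse transcription, PCR, fluorescent labelling and capillary electrophoresis sizing. Gain or loss fitted against DMSO.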

[13] = ATG_Sox_CIS: Attagene CIS-FACTORIAL HepG2 Assay for human SRY-box transcription factor (SOX) (AID 2282960); conditions: HepG2 Attagene cis-factorial SOX reporter, mRNA; actives raise or lower the signal
Summary of the method: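 Reporter transcripts, measured by RT-PCR and capillary electrophoresis of labelled fragments, report endogenous SOX transcription factor activity. Transiently transfected human HepG2 cells receive chemical for 24 h; changes in either direction are fitted relative to DMSO.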

[14] = biological target: Transcription factor Sp1 (Homo sapiens) (UniProt P08047); experiment: ATG_Sp1_CIS: Attagene CIS-FACTORIAL HepG2 Assay for human Specificity Protein 1 (Sp1) (AID 2282961); conditions: HepG2 Sp1 cis-reporter transcription, actives raise or lower the signal
Summary of the method: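 Read-out is reporter transcript level, measured by RT-PCR and fluorescent capillary electrophoresis after 24 h chemical treatment. System: transiently transfected HepG2 cells reporting endogenous transcription factor activity; gain or loss fitted against DMSO baseline.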

[15] = ATG_SREBP_CIS: Attagene CIS-FACTORIAL HepG2 Assay for human Sterol Regulatory Element Binding (SREBP) (AID 2282962); conditions: HepG2 Attagene cis-factorial SREBP reporter, mRNA; actives raise or lower the signal
Summary of the method: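 Readout: fluorescent reporter-transcript peaks resolved by capillary electrophoresis after RT-PCR. Cells were human HepG2 carrying transfected cis-promoter reporter constructs, dosed for 24 h. Gain or loss of signal was fitted against DMSO controls.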

[16] = biological target: Signal transducer and activator of transcription 3 (Homo sapiens) (UniProt P40763); experiment: ATG_STAT3_CIS: Attagene CIS-FACTORIAL HepG2 Assay for human Signal Transducer and Activator of Transcription 3 (STAT3) (AID 2282963); conditions: HepG2, Attagene cis-factorial STAT3 reporter transcription; actives raise or lower the signal
Summary of the method: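 Readout: fluorescent reporter mRNA fragments resolved by capillary electrophoresis. Setup: HepG2 transfected with MRTUs reporting endogenous transcription-factor activity, dosed 24 h. Gain or loss of signal fitted bidirectionally against DMSO control.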

[17] = ATG_TA_CIS: Attagene CIS-FACTORIAL HepG2 Assay for human TA Basal Promoter (AID 2282964); conditions: HepG2 Attagene CIS-factorial TA basal promoter reporter; actives raise or lower the signal
Summary of the method: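 Background-control readout: TA basal promoter reporter mRNA, fitted in both directions relative to DMSO. Measured by RT-PCR and capillary electrophoresis 24 hours after treating HepG2 human liver cells transiently carrying multiplexed cis-regulated reporter constructs.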

[18] = ATG_TCF_b_cat_CIS: Attagene CIS-FACTORIAL HepG2 Assay for human T-Cell-Factor with beta-catenin (TCF/b-cat) (AID 2282965); conditions: HepG2 TCF/beta-catenin cis-reporter transcription, actives raise or lower the signal
Summary of the method: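 HepG2 cells transiently transfected with cis-promoter-driven multiplexed reporter units; reporter mRNA measured 24 h after dosing by RT-PCR, FAM labelling, HpaI digestion and capillary electrophoresis. Bidirectional fitting relative to DMSO baseline.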

[19] = ATG_PBREM_CIS: Attagene CIS-FACTORIAL HepG2 Assay for human Phenobarbital-responsive Enhancer Module (PBREM) (AID 2282955); conditions: HepG2 PBREM cis-reporter, Attagene multiplexed transcription; actives raise or lower the signal
Summary of the method: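 Endogenous transcription factor activity was read from reporter transcripts in transiently transfected human HepG2 liver cells after 24 h dosing. RT-PCR products were fluorescently labelled, HpaI-cut and sized by capillary electrophoresis; activity fitted bidirectionally against DMSO baseline.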

[20] = ATG_PPRE_CIS: Attagene CIS-FACTORIAL HepG2 Assay for human Peroxisome Proliferator-activated Response Element (PPRE) (AID 2282958); conditions: HepG2 PPRE cis-element reporter, Attagene transcription factor profiling; actives raise or lower the signal
Summary of the method: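 Endogenous PPRE-driven transcription is measured in HepG2 cells carrying transfected multi-reporter constructs. Reporter transcripts are quantified by RT-PCR, HpaI digestion and capillary electrophoresis 24 h after dosing. DMSO baseline, bidirectional fit.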

Measured: AC50

Sequence of Transcription factor Sp1 (Homo sapiens) (P08047 whole entry, looked up): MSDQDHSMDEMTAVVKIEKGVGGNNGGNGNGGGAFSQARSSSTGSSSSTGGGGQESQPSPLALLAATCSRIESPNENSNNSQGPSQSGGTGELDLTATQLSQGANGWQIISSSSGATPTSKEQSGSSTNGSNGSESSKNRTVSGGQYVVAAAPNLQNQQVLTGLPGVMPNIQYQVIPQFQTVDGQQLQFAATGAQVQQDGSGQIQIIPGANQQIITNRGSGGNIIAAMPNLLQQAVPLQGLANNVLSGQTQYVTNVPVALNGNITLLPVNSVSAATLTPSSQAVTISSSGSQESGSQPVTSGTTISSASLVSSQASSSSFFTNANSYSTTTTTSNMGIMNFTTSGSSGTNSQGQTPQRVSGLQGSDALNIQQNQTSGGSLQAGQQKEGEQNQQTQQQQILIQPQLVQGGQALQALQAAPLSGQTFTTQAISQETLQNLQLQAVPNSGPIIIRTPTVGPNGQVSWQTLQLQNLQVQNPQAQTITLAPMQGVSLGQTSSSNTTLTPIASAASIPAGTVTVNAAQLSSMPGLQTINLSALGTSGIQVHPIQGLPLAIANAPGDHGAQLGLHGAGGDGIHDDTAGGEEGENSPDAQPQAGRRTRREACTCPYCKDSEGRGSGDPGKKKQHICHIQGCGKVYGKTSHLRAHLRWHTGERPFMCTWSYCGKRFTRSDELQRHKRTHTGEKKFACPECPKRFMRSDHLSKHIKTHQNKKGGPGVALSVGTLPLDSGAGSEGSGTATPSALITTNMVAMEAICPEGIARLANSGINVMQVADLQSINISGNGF
Sequence of Hypoxia-inducible factor 1-alpha (Homo sapiens) (Q16665 whole entry, looked up): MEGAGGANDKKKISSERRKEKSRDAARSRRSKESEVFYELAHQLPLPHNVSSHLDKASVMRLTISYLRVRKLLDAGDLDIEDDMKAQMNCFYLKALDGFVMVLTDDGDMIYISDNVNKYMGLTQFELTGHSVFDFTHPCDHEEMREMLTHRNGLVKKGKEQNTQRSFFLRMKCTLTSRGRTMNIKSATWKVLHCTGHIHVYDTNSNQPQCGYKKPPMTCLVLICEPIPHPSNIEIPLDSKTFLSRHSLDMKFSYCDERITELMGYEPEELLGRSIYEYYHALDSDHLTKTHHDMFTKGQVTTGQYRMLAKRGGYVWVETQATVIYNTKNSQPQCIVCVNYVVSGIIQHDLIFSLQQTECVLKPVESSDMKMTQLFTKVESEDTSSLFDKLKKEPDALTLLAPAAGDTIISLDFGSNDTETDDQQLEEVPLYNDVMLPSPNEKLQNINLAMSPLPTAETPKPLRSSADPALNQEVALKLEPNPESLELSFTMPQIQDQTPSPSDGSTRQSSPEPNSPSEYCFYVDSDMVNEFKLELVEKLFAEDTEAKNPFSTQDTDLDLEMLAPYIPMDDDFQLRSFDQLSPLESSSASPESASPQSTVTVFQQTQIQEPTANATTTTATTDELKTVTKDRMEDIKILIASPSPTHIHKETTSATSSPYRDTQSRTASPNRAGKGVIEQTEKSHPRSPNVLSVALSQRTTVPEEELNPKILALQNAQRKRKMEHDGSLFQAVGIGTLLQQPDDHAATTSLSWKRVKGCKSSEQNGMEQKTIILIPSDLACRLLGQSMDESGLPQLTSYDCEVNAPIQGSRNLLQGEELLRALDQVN
Sequence of Signal transducer and activator of transcription 3 (Homo sapiens) (P40763 whole entry, looked up, the tested form may be a part): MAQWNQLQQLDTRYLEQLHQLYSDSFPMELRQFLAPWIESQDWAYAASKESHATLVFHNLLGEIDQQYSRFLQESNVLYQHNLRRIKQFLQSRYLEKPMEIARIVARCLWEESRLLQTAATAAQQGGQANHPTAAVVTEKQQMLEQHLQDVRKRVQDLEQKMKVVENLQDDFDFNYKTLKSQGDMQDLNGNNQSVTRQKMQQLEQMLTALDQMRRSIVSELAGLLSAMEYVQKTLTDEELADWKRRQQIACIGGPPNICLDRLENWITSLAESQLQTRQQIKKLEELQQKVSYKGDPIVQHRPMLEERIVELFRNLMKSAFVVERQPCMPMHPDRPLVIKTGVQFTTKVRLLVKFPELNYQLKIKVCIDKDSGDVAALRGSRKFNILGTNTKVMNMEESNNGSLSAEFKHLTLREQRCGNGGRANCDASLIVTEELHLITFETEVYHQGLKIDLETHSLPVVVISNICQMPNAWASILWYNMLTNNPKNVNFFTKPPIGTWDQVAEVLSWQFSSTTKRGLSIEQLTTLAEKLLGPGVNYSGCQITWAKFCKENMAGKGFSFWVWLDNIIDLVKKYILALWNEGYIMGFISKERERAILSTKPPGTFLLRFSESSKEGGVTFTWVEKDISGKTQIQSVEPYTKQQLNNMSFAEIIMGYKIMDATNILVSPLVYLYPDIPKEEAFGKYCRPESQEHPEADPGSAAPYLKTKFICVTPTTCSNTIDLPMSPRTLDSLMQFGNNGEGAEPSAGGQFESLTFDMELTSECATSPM
Sequence of Hepatocyte nuclear factor 6 (Homo sapiens) (Q9UBC0 whole entry, looked up, the tested form may be a part): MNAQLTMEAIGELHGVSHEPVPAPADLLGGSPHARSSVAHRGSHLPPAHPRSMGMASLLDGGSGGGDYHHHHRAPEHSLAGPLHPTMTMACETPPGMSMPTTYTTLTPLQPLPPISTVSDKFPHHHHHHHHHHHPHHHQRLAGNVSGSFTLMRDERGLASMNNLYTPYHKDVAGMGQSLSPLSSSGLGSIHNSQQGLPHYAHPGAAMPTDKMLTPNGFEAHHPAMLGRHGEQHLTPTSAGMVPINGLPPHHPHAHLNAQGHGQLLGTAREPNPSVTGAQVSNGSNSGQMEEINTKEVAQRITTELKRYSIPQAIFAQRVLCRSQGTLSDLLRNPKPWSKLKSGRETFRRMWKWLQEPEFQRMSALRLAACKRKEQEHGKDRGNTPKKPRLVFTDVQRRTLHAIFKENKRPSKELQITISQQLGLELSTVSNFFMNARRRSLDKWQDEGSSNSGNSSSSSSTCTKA
Sequence of Heat shock factor protein 1 (Homo sapiens) (Q00613 whole entry, looked up): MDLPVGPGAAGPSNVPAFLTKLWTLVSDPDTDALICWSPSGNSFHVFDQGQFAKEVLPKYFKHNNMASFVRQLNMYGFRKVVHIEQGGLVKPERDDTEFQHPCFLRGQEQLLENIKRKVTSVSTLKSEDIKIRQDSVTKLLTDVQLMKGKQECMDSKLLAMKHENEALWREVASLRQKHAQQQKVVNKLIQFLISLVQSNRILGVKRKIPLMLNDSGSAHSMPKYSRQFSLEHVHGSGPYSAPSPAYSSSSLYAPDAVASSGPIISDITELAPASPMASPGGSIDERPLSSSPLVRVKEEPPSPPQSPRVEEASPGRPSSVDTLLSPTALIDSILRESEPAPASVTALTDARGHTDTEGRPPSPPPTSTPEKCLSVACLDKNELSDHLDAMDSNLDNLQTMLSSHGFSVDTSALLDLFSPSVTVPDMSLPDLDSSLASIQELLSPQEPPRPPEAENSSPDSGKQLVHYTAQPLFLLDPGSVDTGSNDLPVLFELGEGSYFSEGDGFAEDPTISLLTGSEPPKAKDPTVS
Sequence of Paired box protein Pax-6 (Homo sapiens) (P26367 whole entry, looked up): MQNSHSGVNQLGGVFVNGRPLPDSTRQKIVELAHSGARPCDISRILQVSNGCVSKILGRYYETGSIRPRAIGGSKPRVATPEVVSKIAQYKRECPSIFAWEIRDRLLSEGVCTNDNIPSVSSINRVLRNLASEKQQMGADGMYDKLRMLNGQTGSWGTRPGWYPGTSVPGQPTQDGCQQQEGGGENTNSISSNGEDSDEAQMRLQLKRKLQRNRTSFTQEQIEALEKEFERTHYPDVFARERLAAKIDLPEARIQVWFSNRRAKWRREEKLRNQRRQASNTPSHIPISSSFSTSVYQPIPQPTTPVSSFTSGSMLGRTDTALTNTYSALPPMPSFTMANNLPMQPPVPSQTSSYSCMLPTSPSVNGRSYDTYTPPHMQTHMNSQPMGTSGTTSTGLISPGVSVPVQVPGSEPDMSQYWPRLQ
Sequence of Bile acid receptor (Homo sapiens) (Q96RI1 whole entry, looked up): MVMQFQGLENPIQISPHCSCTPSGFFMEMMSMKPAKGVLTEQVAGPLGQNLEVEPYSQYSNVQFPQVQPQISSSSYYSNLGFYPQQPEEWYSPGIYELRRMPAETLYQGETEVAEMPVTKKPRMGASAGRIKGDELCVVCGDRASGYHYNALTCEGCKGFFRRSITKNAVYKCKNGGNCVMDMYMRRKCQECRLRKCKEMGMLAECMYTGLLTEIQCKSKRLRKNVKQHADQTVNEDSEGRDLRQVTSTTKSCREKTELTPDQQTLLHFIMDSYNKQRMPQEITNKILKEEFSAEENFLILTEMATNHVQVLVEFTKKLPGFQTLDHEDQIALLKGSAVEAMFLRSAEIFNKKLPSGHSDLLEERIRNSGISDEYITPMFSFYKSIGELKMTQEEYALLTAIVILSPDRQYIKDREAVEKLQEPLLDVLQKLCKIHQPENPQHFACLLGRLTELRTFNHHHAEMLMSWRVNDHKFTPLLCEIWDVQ

CCCCN(CCCC)N=O
active: [11] 42.7 µM
not listed: [19] | [20]
inactive: all other assays above

O=P(Oc1ccccc1)(Oc1ccccc1)Oc1ccccc1
active: [1] 26.6 µM | [3] 33.4 µM | [8] 53.4 µM | [9] 33.4 µM | [10] 33.4 µM | [11] 8.63 µM | [17] 42 µM
not listed: [12] | [15] | [18] | [20]
inactive: all other assays above

CC1=C(C(=O)Nc2ccccc2)S(=O)(=O)CCO1
active: [1] 58.6 µM | [3] 30.2 µM | [6] 27.2 µM | [7] 45.4 µM | [9] 9.73 µM | [10] 19.9 µM | [11] 5.02 µM
not listed: [17] | [20]
inactive: all other assays above

Cn1[nH]nnc1=S
active: [6] 27 µM
not listed: [4]
inactive: all other assays above

O=c1ssc(Cl)c1Cl
active: [1] 58.3 µM | [3] 48.6 µM | [8] 61.2 µM | [9] 49.6 µM | [19] 50.3 µM | [10] 62.5 µM | [13] 50.1 µM | [14] 51.6 µM | [18] 53 µM
not listed: [4]
inactive: all other assays above

CCNc1nc(Cl)nc(NC(C)(C)C)n1
active: [11] 6.16 µM
not listed: [15] | [17] | [20]
inactive: all other assays above

CO/N=C(/C(=O)OC)c1ccccc1COc1ccccc1C
active: [6] 100 µM | [8] 150 µM | [9] 100 µM | [10] 70.1 µM | [11] 4.57 µM | [12] 36.5 µM
not listed: [4] | [20]
inactive: all other assays above

O=C(O)C(F)(F)OC(F)(F)C(F)(F)OC(F)(F)F
active: [20] 96.5 µM and 114 µM
not listed: [4]
inactive: all other assays above

COP(N)(=S)OC
active: [11] 47 µM
not listed: [4] | [15]
inactive: all other assays above

COC(N)=O
active: [6] 100 µM
not listed: [4] | [15]
inactive: all other assays above

O=NN1CCCC1
not listed: [4] | [17] | [18]
inactive: all other assays above

CC(C)(C)N(NC(=O)c1ccc(Cl)cc1)C(=O)c1ccccc1
active: [11] 4.36 µM
not listed: [4]
inactive: all other assays above

CCOP(=S)(S)OCC
active: [8] 157 µM | [11] 57.5 µM
not listed: [4]
inactive: all other assays above

O=C(O)C(F)(F)OC(F)(F)C(F)(F)OC(F)(F)C(=O)O
not listed: [4] | [15]
inactive: all other assays above
